Source: PubChem BioAssay AID1159580 (chemical genetic matrix, 2015)
Hit rate of the full screen: of about 5,500 compounds, about 2,000 (36%) were called active. Roughly 18% stayed inconclusive and do not appear here. No stated cut-off is given here; in the data, active means normalized growth mostly below about 0.91 (no sharp cut-off); inconclusive means no clear call, values can overlap the other calls; inactive means mostly above about 0.92. The list shows a part of the results.

Assay: chemical genetic growth profiling, strain panel (AID 1159580);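 further: tested at 20 µM; growth read once vehicle control cultures reached saturation at 30 °C; 1 = growth at the plate median or of vehicle wells; lower values mean less growth of the strain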
Conditions: growth OD
[1] = S. cerevisiae deletion strains, locus YAL013W, strain DEP1, active compounds read low
[2] = S. cerevisiae deletion strains, locus YBR229C, strain ROT2, active compounds read low
[3] = S. cerevisiae deletion strains, locus YDL101C, strain DUN1, active compounds read low
[4] = S. cerevisiae deletion strains, locus YDR150W, strain NUM1, active compounds read low
[5] = S. cerevisiae deletion strains, locus YEL061C, strain CIN8, active compounds read low
[6] = S. cerevisiae deletion strains, locus YGR078C, strain PAC10, active compounds read low
[7] = S. cerevisiae deletion strains, locus YHR030C, strain SLT2, active compounds read low
[8] = S. cerevisiae deletion strains, locus YHR087W, strain rtc3, active compounds read low
[9] = S. cerevisiae deletion strains, locus YJR043C, strain POL32, active compounds read low
[10] = S. cerevisiae deletion strains, locus YJR075W, strain HOC1, active compounds read low
[11] = S. cerevisiae deletion strains, locus YLR039C, strain RIC1, active compounds read low
[12] = S. cerevisiae deletion strains, locus YLR058C, strain SHM2 (second series), active compounds read low
[13] = S. cerevisiae deletion strains, locus YLR085C, strain ARP6, active compounds read low
[14] = S. cerevisiae deletion strains, locus YLR262C, strain YPT6, active compounds read low
[15] = S. cerevisiae deletion strains, locus YML094W, strain GIM5, active compounds read low
[16] = S. cerevisiae deletion strains, locus YMR219W, strain ESC1, active compounds read low
[17] = S. cerevisiae deletion strains, locus YMR263W, strain SAP30, active compounds read low
[18] = S. cerevisiae deletion strains, locus YNL153C, strain GIM3, active compounds read low
[19] = S. cerevisiae deletion strains, locus YNL298W, strain CLA4 (second series), active compounds read low
[20] = S. cerevisiae deletion strains, locus YNL322C, strain KRE1, active compounds read low
[21] = S. cerevisiae deletion strains, locus YNR030W, strain Alg12, active compounds read low
[22] = S. cerevisiae deletion strains, locus YOL006C, strain TOP1, active compounds read low
[23] = S. cerevisiae deletion strains, locus YPL055C, strain LGE1, active compounds read low
[24] = S. cerevisiae deletion strains, locus YPL241C, strain CIN2, active compounds read low
[25] = S. cerevisiae deletion strains, locus YPR135W, strain CTF4, active compounds read low
[26] = S. cerevisiae deletion strains, locus YGR229C, strain SMI1, active compounds read low
[27] = S. cerevisiae deletion strains, locus YJL187C, strain SWE1, active compounds read low
[28] = S. cerevisiae strains, strain wild type, active compounds read low

Measured: normalized growth

Cc1ccc(NC(=S)NCCO)c(C)c1
inactive: [1] 1 | [2] 0.987 | [3] 1.01 | [4] 1 | [5] 0.99 | [6] 1.01 | [7] 1 | [8] 1.01 | [9] 0.997 | [10] 0.978 | [11] 1.01 | [12] 0.996 | [13] 1 | [14] 1 | [15] 1.01 | [16] 1 | [17] 1 | S. cerevisiae deletion strains, locus YNL128W, strain TEP1, active compounds read low 1 | [18] 1 | [19] 1.02 | [20] 0.98 | [21] 0.986 | [22] 1.03 | [23] 1.01 | [24] 0.945 | [25] 1.03

COCCCNC(=S)Nc1ccc(C)cc1C
inactive: [1] 0.985 | [2] 0.974 | [3] 0.968 | [4] 0.966 | [5] 1.01 | [6] 0.98 | [26] 0.986 | [7] 0.974 | [8] 1.04 | [27] 0.993 | [9] 0.977 | [10] 1 | [11] 0.975 | [12] 0.982 | [13] 0.921 | [14] 0.961 | [15] 1 | [16] 0.99 | [17] 0.999 | [18] 0.986 | [19] 0.97 | [20] 0.981 | [21] 1 | [22] 0.923 | [23] 1.01 | [24] 0.973 | [25] 0.917 | [28] 0.987

Cc1ccc(-n2cccc2)c(NC(=S)Nc2ccc(Br)cc2OC(F)(F)F)c1
inactive: [1] 0.978 | [2] 1 | [3] 1.02 | S. cerevisiae deletion strains, locus YDL134C, strain PPH21, active compounds read low 1.01 | [4] 0.892 | [5] 0.988 | [6] 0.973 | [26] 1.03 | [8] 1.02 | [27] 0.987 | [9] 1.03 | [10] 0.972 | [12] 1.01 | [15] 0.904 | [16] 1.01 | [17] 0.964 | [18] 0.979 | [20] 1.01 | [21] 0.925 | [22] 0.796 | [23] 0.882 | [24] 0.92 | [25] 0.679 | [28] 0.998
active: [7] 0.558 | [11] 0.621 | [13] 0.658 | [14] 0.587 | [19] 0.757

CCCCCCCCCCCCCCCC(=O)OC1C(SC)OC(C(NC(=O)C2CC(CCC)CN2C)C(C)Cl)C(O)C1O (stereo not given)
inactive: S. cerevisiae deletion strains, locus YAL021C, strain ccr4, active compounds read low 0.958 | S. cerevisiae deletion strains, locus YAL026C, strain drs2, active compounds read low 0.976 | S. cerevisiae deletion strains, locus YAL030W, strain snc1, active compounds read low 0.989 | S. cerevisiae deletion strains, locus YBL061C, strain skt5, active compounds read low 0.963 | S. cerevisiae deletion strains, locus YBR009C, strain hhf1, active compounds read low 0.977 | S. cerevisiae deletion strains, locus YBR023C, strain chs3, active compounds read low 0.984 | S. cerevisiae deletion strains, locus YBR171W, strain sec66, active compounds read low 0.961 | S. cerevisiae deletion strains, locus YBR231C, strain swc5, active compounds read low 0.979 | S. cerevisiae deletion strains, locus YBR279W, strain paf1, active compounds read low 0.981 | S. cerevisiae deletion strains, locus YCL011C, strain gbp2, active compounds read low 0.978 | S. cerevisiae deletion strains, locus YCL016C, strain dcc1, active compounds read low 0.982 | S. cerevisiae deletion strains, locus YCL061C, strain MRC1, active compounds read low 0.98 | S. cerevisiae deletion strains, locus YCL069W, strain vba3, active compounds read low 0.985 | S. cerevisiae deletion strains, locus YCR088W, strain abp1, active compounds read low 0.972 | S. cerevisiae deletion strains, locus YDL005C, strain med2, active compounds read low 0.968 | S. cerevisiae deletion strains, locus YDL040C, strain nat1, active compounds read low 0.979 | S. cerevisiae deletion strains, locus YDR001C, strain nth1, active compounds read low 0.974 | S. cerevisiae deletion strains, locus YDR069C, strain doa4, active compounds read low 0.975 | S. cerevisiae deletion strains, locus YDR137W, strain rgp1, active compounds read low 1 | S. cerevisiae deletion strains, locus YDR159W, strain sac3, active compounds read low 0.958 | S. cerevisiae deletion strains, locus YDR195W, strain ref2 0.964 | S. cerevisiae deletion strains, locus YDR297W, strain sur2, active compounds read low 0.976 | S. cerevisiae deletion strains, locus YDR334W, strain swr1, active compounds read low 0.973 | S. cerevisiae deletion strains, locus YDR335W, strain msn5, active compounds read low 0.978 | S. cerevisiae deletion strains, locus YDR392W, strain spt3, active compounds read low 0.96 | S. cerevisiae deletion strains, locus YEL003W, strain gim4, active compounds read low 0.98 | S. cerevisiae deletion strains, locus YEL037C, strain rad23, active compounds read low 0.979 | S. cerevisiae deletion strains, locus YEL061C, strain CIN8 (second series), active compounds read low 0.985 | S. cerevisiae deletion strains, locus YER015W, strain faa2, active compounds read low 0.972 | S. cerevisiae deletion strains, locus YER016W, strain bim1, active compounds read low 0.976 | S. cerevisiae deletion strains, locus YER111C, strain swi4, active compounds read low 0.964 | S. cerevisiae deletion strains, locus YER155C, strain BEM2 (second series), active compounds read low 0.968 | S. cerevisiae deletion strains, locus YFR010W, strain ubp6, active compounds read low 0.961 | S. cerevisiae deletion strains, locus YGL167C, strain pmr1, active compounds read low 0.972 | S. cerevisiae deletion strains, locus YGL173C, strain kem1, active compounds read low 0.975 | S. cerevisiae deletion strains, locus YGL227W, strain vid30, active compounds read low 0.963 | S. cerevisiae deletion strains, locus YGL240W, strain doc1, active compounds read low 0.983 | S. cerevisiae deletion strains, locus YGL253W, strain hxk2, active compounds read low 0.978 | S. cerevisiae deletion strains, locus YHR013C, strain ard1, active compounds read low 0.98 | S. cerevisiae deletion strains, locus YHR027C, strain rpn1, active compounds read low 0.985 | S. cerevisiae deletion strains, locus YHR142W, strain chs7, active compounds read low 0.97 | S. cerevisiae deletion strains, locus YJL092W, strain hpr5, active compounds read low 0.967 | S. cerevisiae deletion strains, locus YJL095W, strain BCK1 (second series), active compounds read low 0.99 | S. cerevisiae deletion strains, locus YJL115W, strain asf1, active compounds read low 0.974 | S. cerevisiae deletion strains, locus YJL129C, strain trk1, active compounds read low 0.983 | S. cerevisiae deletion strains, locus YJL154C, strain vps35, active compounds read low 0.963 | S. cerevisiae deletion strains, locus YJL164C, strain tpk1, active compounds read low 0.986 | S. cerevisiae deletion strains, locus YJL166W, strain qcr8, active compounds read low 0.988 | [27] 0.982 | S. cerevisiae deletion strains, locus YKL160W, strain elf1, active compounds read low 0.988 | S. cerevisiae deletion strains, locus YKR026C, strain gcn3, active compounds read low 0.973 | S. cerevisiae deletion strains, locus YKR091W, strain srl3, active compounds read low 0.985 | S. cerevisiae deletion strains, locus YLL001W, strain dnm1, active compounds read low 0.99 | S. cerevisiae deletion strains, locus YLL026W, active compounds read low 0.974 | S. cerevisiae deletion strains, locus YLL041C, strain sdh2, active compounds read low 0.978 | S. cerevisiae deletion strains, locus YLR027C, strain aat2, active compounds read low 0.976 | S. cerevisiae deletion strains, locus YLR221C, strain rsa3, active compounds read low 0.976 | S. cerevisiae deletion strains, locus YLR258W, strain gsy2, active compounds read low 0.984 | S. cerevisiae deletion strains, locus YLR262C, strain YPT6 (second series), active compounds read low 1.02 | S. cerevisiae deletion strains, locus YLR320W, strain mms22, active compounds read low 0.964 | S. cerevisiae deletion strains, locus YLR342W, strain FKS1, active compounds read low 0.966 | S. cerevisiae deletion strains, locus YLR357W, strain rsc2, active compounds read low 0.95 | S. cerevisiae deletion strains, locus YLR370C, strain arc18, active compounds read low 0.977 | S. cerevisiae deletion strains, locus YLR384C, strain iki3, active compounds read low 0.955 | S. cerevisiae deletion strains, locus YML120C, strain ndi1, active compounds read low 0.989 | S. cerevisiae deletion strains, locus YMR058W, strain fet3, active compounds read low 0.977 | S. cerevisiae deletion strains, locus YMR125W, strain sto1, active compounds read low 0.971 | S. cerevisiae deletion strains, locus YMR129W, active compounds read low 0.977 | S. cerevisiae deletion strains, locus YMR205C, strain PFK2, active compounds read low 0.972 | S. cerevisiae deletion strains, locus YMR231W, strain pep5, active compounds read low 0.959 | S. cerevisiae deletion strains, locus YNL071W, strain lat1, active compounds read low 0.993 | S. cerevisiae deletion strains, locus YNL209W, strain ssb2, active compounds read low 0.985 | S. cerevisiae deletion strains, locus YNL248C, strain rpa49, active compounds read low 0.979 | S. cerevisiae deletion strains, locus YNL322C, strain KRE1 (second series), active compounds read low 0.969 | S. cerevisiae deletion strains, locus YNR049C, strain mso1, active compounds read low 0.972 | S. cerevisiae deletion strains, locus YOR001W, strain rrp6, active compounds read low 0.981 | S. cerevisiae deletion strains, locus YOR070C, strain gyp1, active compounds read low 0.972 | S. cerevisiae deletion strains, locus YOR080W, strain dia2, active compounds read low 0.98 | S. cerevisiae deletion strains, locus YOR083W, strain WHI5, active compounds read low 0.988 | S. cerevisiae deletion strains, locus YOR106W, strain vam3, active compounds read low 0.973 | S. cerevisiae deletion strains, locus YOR265W, strain rbl2, active compounds read low 0.986 | S. cerevisiae deletion strains, locus YOR270C, strain vph1, active compounds read low 0.998 | S. cerevisiae deletion strains, locus YOR290C, strain snf2, active compounds read low 0.974 | S. cerevisiae deletion strains, locus YPL051W, strain arl3, active compounds read low 0.972 | S. cerevisiae deletion strains, locus YPL078C, strain atp4, active compounds read low 0.976 | S. cerevisiae deletion strains, locus YPL106C, strain sse1, active compounds read low 0.979 | S. cerevisiae deletion strains, locus YPL240C, strain hsp82, active compounds read low 0.976
